Compound activity: PubChem BioAssay, National Center for Advancing Translational Sciences (NCATS)
Most compounds without a hit are left out; they make up all but 11% or so of the library.
Sm TGR block: inhibitors of Schistosoma mansoni thioredoxin glutathione reductase | Q962Y6 | purified TGR, DTNB reduction, TNB absorbance 405 nm | Potency, µM (highest dose often 114 µM), for the others: at the top dose activity change, negative = inhibition, most hits filed as inhibitors | 360,000 tested, 3% active | AID 485364; also: % is scaled to controls: 0 for no effect and ±100 for the full control effect; nearly all actives have a fitted effect of over 60% in size
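TGR 20 nM + NADPH 100 uM (dispensed conc.), cpd preinc 15 min RT; start with NADPH (500 uM addition) then DTNB (15 mM addition). Kinetic TNB absorbance, 405 nm filter. Four-parameter Hill fit across titration.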
Pf growth 48h: P. falciparum growth inhibition at 48 hours (one generation); 310,000 tested, 5.9% active; P. falciparum luciferase growth in erythrocytes, 48 h; Potency, µM (top dose mostly 28.7 µM), for inactives: at the top dose activity change, negative = inhibition, actives largely listed as inhibitors; also: % is scaled to controls: 0 for no effect and ±100 for the full control effect
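Parasite viability was followed by luminescence of a genomically integrated firefly luciferase. Cultures held 0.1% parasitemia at 2% hematocrit (final), incubated under 5% CO2 at 37 C.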
Pf growth 96h: P. falciparum growth inhibition at 96 hour, primary screen for plastid delayed-death inhibitors | P. falciparum luciferase reporter growth, 96 h | Potency, µM (series often up to 28.7 µM), for inactives: at the highest dose activity change, negative = inhibition, hits mostly inhibitors | 320,000 tested, 6.9% active | AID 504834; also: % is scaled to controls: 0 for no effect and ±100 for the full control effect
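96 h incubation, 37 C, 5% CO2, of luciferase-reporter P. falciparum-infected RBCs (2% hematocrit, 0.05% parasitemia final) with test compounds; endpoint luminescence.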
AMA1 RON2 block: AMA1-RON2 (P. falciparum) interaction inhibition | AlphaScreen AMA1-biotinylated RON2 peptide binding | Potency, µM (top dose mostly 58.2 µM), for the others: at the top dose activity change, negative = inhibition, usual class: inhibitors | 360,000 tested, 0.2% active | AID 720542;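 also: 0% = vehicle wells and -100% = peptide control; nearly all actives have a fitted effect of over 45% in size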
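AMA1 (3D7) with his tag at 25 nM final met compounds first, then biotinylated RON2 peptide at 25 nM; detection used donor plus acceptor beads, 10 µg/mL apiece, read by AlphaScreen after 30 min at room temperature.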
NS1 function inh: blocks influenza NS1 protein function | Potency, µM (highest dose often 46.1 µM), without a hit: at the top dose activity, positive = more growth | 270,000 tested, 0.4% active | AID 2326; calls by dose curve; also: actives are rising curves; nearly all actives have a fitted effect of over 50% in size
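Growth recovery, yeast-based: influenza A NS1 expressed in S. cerevisiae causes slow growth, and suppressors are detected by OD600. The parent strain without NS1 is used as positive control.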
* marks the source's active call; other numbers are inactive results; u = inconclusive; x = no result shown. Unless noted, calls follow the shape of the dose curve; as a rule, active = well fitted curve in the direction sought with a large enough effect; inconclusive = small, poorly fitted or top-dose-only effect, or another doubt; inactive = no such curve, though single readings can be large; an effect the other way counts as inactive or inconclusive. Potency is read from the fitted curve at half-maximal effect.

SMILES	Sm TGR block	Pf growth 48h	Pf growth 96h	AMA1 RON2 block	NS1 function inh
COC(=O)c1ccc(N2C(=O)CC(Sc3n[nH]c(C)n3)C2=O)cc1 (stereo unspecified)	1.4µM*	0%	-15%	0%	-75%
CCOC(=O)/C(C#N)=N/Nc1ccccc1C(=O)O	8%	u	10µM*	6%	-4%
CCCN1C(=O)c2[nH]nc(-c3cccc(OC)c3)c2C1c1ccccn1 (stereo unspecified)	-8%	x	x	x	x
N#C/C(=C\C=C\c1ccccc1)C(=O)Nc1ccccc1	-4%	24%	19%	5%	-7%
CN(C)S(=O)(=O)c1cc(NC(=O)CN2CCN(c3ccc(O)cc3)CC2)ccc1Cl	79µM*	u	u	-1%	x
CC(/C=C1\SC(=Nc2cccnc2)NC1=O)=C\c1ccccc1	-3%	-1%	-24%	-6%	-3%
COc1cccc(N(CC(=O)NCCSCc2ccco2)S(=O)(=O)c2ccccc2)c1	u	u	u	-27%	-2%
Cc1occc1-c1nnc(SCC(=O)N2CCc3ccccc32)o1	25µM*	-16%	5.2µM*	12%	-6%
CC1CCC(NC(=O)COC(=O)C2=NN(c3ccccc3)C(=O)CC2)CC1 (stereo unspecified)	-6%	-3%	16%	3%	x
COc1ccc2[nH]cc(C(=O)CN3CCCC(C)(C)C3)c2c1	-30%	3%	3%	0%	1%
Cc1cccc(CS(=O)(=O)Cc2ccc(C(=O)N3CCC4(CC3)OCCO4)o2)c1	u	4%	x	44%	3%
COc1ccccc1NC(=O)NCc1ccc2c(c1)OCO2	-10%	21%	15µM*	x	7%
Cc1ccc(NC(=O)Nc2cccs2)cc1	-30%	56%	7.4µM*	16%	3%
Cc1cc(C)c(S(=O)(=O)NCC23C=CC(O2)C2C(=O)N(c4ccccc4)C(=O)C23)c(C)c1 (stereo unspecified)	4.5µM*	0%	53%	-11%	-103%
CCCCCn1c(=O)c2ccccc2n2c(CCl)nnc12	14µM*	u	u	3%	-3%
Cc1cccc(Nc2nc(N)nc(CN3CCN(c4ccc(F)cc4)CC3)n2)c1	2%	u	10µM*	-13%	-14%
O=C(NCCS(=O)(=O)N1CCC2(CC1)OCCO2)c1ccccc1	3%	1%	1%	-4%	x
Cc1c(-c2ccncc2)oc2ccc(Br)cc2c1=O	7%	9.3µM*	u	x	1%
Cn1ccc2c(N3CCCC3)cc3c(c21)C1CCC3C1 (stereo unspecified)	x	x	x	-8%	x
O=C1c2cccc3cccc(c23)C(=O)N1Cc1cccnc1	24%	0%	13%	-11%	-9%
O=C(Nc1ccccc1C(=O)NCc1ccco1)c1ccco1	3%	3%	x	3%	-4%
CC(C)(C)N(Cc1ccccc1)C(=O)COC(=O)C1CCN(c2ccc(C(F)(F)F)cn2)CC1	7%	10µM*	u	-2%	x
C[C@H](CO)N1C[C@H](C)[C@@H](CN(C)S(=O)(=O)c2cccs2)Oc2ccc(NC(=O)Cn3cnnn3)cc2C1=O	x	x	x	5%	x
Cc1cc(C)c(OCC(O)CNC(C)(C)C)c(C)c1 (stereo unspecified)	1%	-16%	15%	-14%	x
CCOc1ccc(N(CC)C(=O)c2nn(-c3ccc(OC)cc3)c(=O)c3c2c2ccccc2n3C)cc1	17%	1.5µM*	u	-1%	x
SMILES	Sm TGR block	Pf growth 48h	Pf growth 96h	AMA1 RON2 block	NS1 function inh
CCOC(=O)CC(=O)Nc1ccccc1C(=O)O	4%	25%	83%	24%	-1%
Cc1c(Cl)cccc1Nc1nn2c(=O)c3ccc(C(=O)N(C)Cc4ccccc4)cc3nc2s1	4%	x	x	x	x
O=C(CC12CC3CC(CC(C3)C1)C2)NC(=S)NCc1ccco1	-24%	13µM*	u	5%	-1%
CCc1ccc(N/C(SC)=C(/C#N)C(N)=O)cc1	-28%	-11%	-1%	u	1%
COc1ccc(N(CC(=O)NCCSCc2ccccc2C)S(=O)(=O)c2ccccc2)cc1	-10%	u	5.2µM*	-16%	7%
COc1ccccc1C(=O)NCCCNc1ccc([N+](=O)[O-])cc1	-1%	1%	13µM*	19%	-3%
CCOC(=O)Cn1nnnc1C(C(C)C)N(Cc1cc2c(C)cc(C)cc2[nH]c1=O)C1CCCC1 (stereo unspecified)	u	6.6µM*	10%	2%	-4%
Cc1c(C(=O)NCC2COc3ccccc3O2)oc2ccc(S(=O)(=O)N3CC(C)CC(C)C3)cc12 (stereo unspecified)	0%	8.3µM*	x	-4%	11%
COc1ccc(CNc2nc3c(c(=O)n(C)c(=O)n3C)n2Cc2ccccc2Cl)cc1	-1%	x	x	x	x
CCOc1ccc(-c2nc(S(=O)(=O)c3ccccc3)c(N3CCC(C(N)=O)CC3)o2)cc1	35µM*	u	15µM*	-1%	-3%
Cc1oc(-c2cccs2)nc1CS(=O)CC(=O)NCCc1ccccc1 (stereo unspecified)	10µM*	x	u	10%	u
CC1=C(/C=C/C(C)=C\C=C\C(C)=C\C=C\C=C(C)\C=C\C=C(C)\C=C\C2=C(C)C[C@@H](O)CC2(C)C)C(C)(C)C[C@H](O)C1	x	15µM*	7.6µM*	x	x
COC(=O)[C@H](CC(C)C)NC(=O)NCc1ccc(Cl)cc1	-8%	12%	40%	10%	-1%
CCCCOc1ccc(C(=O)Nc2ccc(N3CCN(C(C)=O)CC3)cc2)cc1	10%	x	53%	-4%	-26%
CC1CCN(C(=O)CSc2nc(N)c3c4c(sc3n2)CN(C)CC4)CC1	-10%	2.3µM*	0.83µM*	-2%	12%
Cn1c(-c2c(N)n(-c3ccccc3)c3nc4ccccc4nc23)nc2ccccc21	2%	9.3µM*	6.6µM*	120%	16%
COc1ccc(NC(=O)n2nc(OC(=O)c3cccs3)cc2N)cc1	u	181%	123%	34%	-5%
COc1ccc(C2=CC(c3cc(OC)c(OC)c(OC)c3)NC(=S)N2)cc1 (stereo unspecified)	-3%	u	x	54%	17%
CN(C)c1ccc(C(C(=O)NCc2ccccc2)N(Cc2ccco2)C(=O)c2snc(C(N)=O)c2N)cc1 (stereo unspecified)	5%	u	u	-25%	-30%
CCOc1ccc(NC(=S)Nc2ccc(OCC)cc2)cc1	15%	-19%	u	0%	0%
COc1ccccc1NC(=O)N1CCCC(c2nc3c(nnn3Cc3ccc(C)cc3)c(=O)[nH]2)C1 (stereo unspecified)	4%	9.3µM*	-6%	-2%	2%
Cc1ccc(C2CC(c3ccc(NS(C)(=O)=O)cc3)=NN2C(=O)c2ccco2)cc1 (stereo unspecified)	-15%	-17%	u	-21%	u
CCN(CC)S(=O)(=O)c1ccc2oc(C(=O)NCc3ccc(F)cc3)c(C)c2c1	-8%	8.3µM*	x	9%	-3%
CCOC(=O)c1cc(NC(=O)C2C3C=CC(O3)C2C(=O)O)cc(C(=O)OCC)c1 (stereo unspecified)	u	u	12µM*	5%	-3%
Cc1ccc(C)c(Cn2nc3c4ccccc4n(Cc4ccccc4)cc-3c2=O)c1	0%	13µM*	10%	-2%	2%
COCCNC(=O)/C(C#N)=C/c1ccccc1Br	-10%	0%	16%	-8%	-36%
Cc1ccc2c(c1)nnn2C1CCN(S(=O)(=O)c2ccc3ccccc3c2)CC1	-5%	10µM*	-19%	-16%	7%
CCOc1ccccc1NC(=O)c1c(NCc2cccs2)sc2c1CCCCC2	7%	x	x	x	x
Cc1ccc(C)c(Cn2nnc3c(=O)[nH]c(C4CCCN(C(=O)C5CCCCC5)C4)nc32)c1 (stereo unspecified)	4%	6.6µM*	3%	8%	-12%
CC1(C(=O)Nc2ccc3nc[nH]c3c2)CCN1C(=O)CCc1ccccc1 (stereo unspecified)	x	x	x	-4%	x
